# In PubChem BioAssay (Tox21):
# Values without a mark were called inactive. The source made the active and inactive calls. The call rests on the fitted dose curve; in most records, active means well fitted curve in the direction sought with a large enough effect in the repeat runs; inconclusive means weak or mixed curves; inactive means flat fitted curve, though single readings scatter.
# Assay: qHTS assay to test for compound auto fluorescence at 535 nm (green) in HepG2 cell free culture (AID 720686)
# Details: Cell-free medium, green autofluorescence 485/535 nm; series mostly up to 91.3 µM
# Source text: U.S. Tox21 Program National Center for Advancing Translational Sciences [NCATS] NIH Chemical Genomics Center [NCGC] U.S. Environmental Protection Agency [EPA] National Institutes of Environmental Health Sciences [NIEHS] National Toxicology Program [NTP] U.S. Food and Drug Administration [FDA] Tox21 Assay Overview: Compound auto fluorescence often interferes with screening of the compound library against various biological targets and signaling pathways. Some of these compounds may have fluorophoric properties. Such properties may interfere with the assay outputs resulting in false positives and/or negatives. To decrease such complications and ensure the compound activities are relevant in terms of biological response, the Tox21 10K compound library was screened for auto fluorescence. From the fluorophores used as reporter signals in our screening assays, the auto fluorescence equivalencies of compounds against three fluorophores have been evaluated: Triamterene, Fluorescein and Rose Bengal sodium for blue, green and red fluorescence, respectively. The fluorescence intensities were measured using Excitation/Emission wavelengths at 405/460nm, 485/535nm and 540/590nm for blue, green and red labels, respectively. This assay includes the green fluorescence data.
# Tox21 Assay Protocol Summary: 5 uL of culture medium (MEM containing 10% FBS) per well was dispensed into black wall/clear bottom 1536-well plates using a Multidrop Combi Dispenser (ThermoFisher Scientific, Waltham, MA). After 23 nL compound or DMSO vehicle was transferred into assay plate by a pintool work station (Kalypsys, San Diego, CA), fluorescence intensities in the assay plates were measured by an Envision (PerkinElmer, Shelton, CT) plate reader using three labels for measuring blue, green and red fluorescence at […] 460, 535 and 590nm respectively.
# On the % scale 0 is the no-effect control and ±100 the full control effect.
SMILES,outcome,"fluorescence, % of fluorescein control"
CCO/C=C1\N=C(c2ccccc2)OC1=O,inactive,–
C=CC(C)(CCC=C(C)C)OC(=O)C(C)C (stereo not given),inactive,–
C=C(C)C(=O)OCCCC,inactive,–
BrCCOc1ccccc1,inactive,–
COc1cc(C(=O)NC2CCCNC2)cc(OC)c1OC (stereo not given),inactive,–
O=C(OOC(=O)c1ccccc1)c1ccccc1,inactive,–
CC(C)(C)OC(=O)c1ccccc1C(=O)O,inactive,–
C=CCOC(=O)CCCCCCCC,inactive,–
Nc1ccc(C(=O)NCC(=O)O)cc1,–,0.0021% [at 18.6 µM]
CNC(C)=O,inactive,–
CCCCCCCCS(=O)(=O)O,inactive,–
CCNC(=O)C(C)OC(=O)Nc1ccccc1 (stereo not given),inactive,–
O=Cc1ccc(C(=O)O)cc1,inactive,–
Cc1ccc2cccnc2c1,inactive,–
NC[C@H]1O[C@H](O[C@H]2[C@H](O)[C@@H](O[C@H]3O[C@H](CO)[C@@H](O)[C@H](N)[C@H]3O)[C@H](N)C[C@@H]2N)[C@H](N)[C@@H](O)[C@@H]1O,inactive,–
N[C@H]1C(O)O[C@H](CO)[C@@H](O)[C@@H]1O (stereo not given in full),inactive,–
C=CC(=O)OCC[N+](C)(C)C,inactive,–
C/C(Cl)=C/CCl,inactive,–
C/C(=N\O)c1ccc(OCC(=O)N2CCCCC2)cc1,inactive,–
CCN1CCN(C(=O)N[C@@H](C(=O)N[C@@H]2C(=O)N3[C@@H]2SC(C)(C)[C@H]3C(=O)O)c2ccccc2)C(=O)C1=O,inactive,–

SMILES,outcome,"fluorescence, % of fluorescein control"
CCCCCCCCCCCCCCCC/C=C/C1CC(=O)OC1=O (stereo not given),inactive,–
CC(=O)Nc1ccc(S(=O)(=O)Nc2cc(C)on2)cc1,inactive,–
CC(=O)c1ccc2ccc3ccccc3c2c1,inactive,–
Cc1ccc(O)c(C(=O)c2ccccc2)c1,inactive,–
CC(C)(C)c1ccc(N)cc1,inactive,–
COc1cc(OC)cc(OC)c1,inactive,–
CCCCN1C(=O)c2ccccc2C1=O,inactive,–
COc1ccc2cc(CCC(C)=O)ccc2c1,–,-0.0938% [at 18.6 µM]
C=CCCCCCCCCOC(C)=O,inactive,–
Cc1nc2ccc(Cl)cc2[nH]1,inactive,–
CC(C)CC(O)Cc1ccccc1 (stereo not given),inactive,–
COCc1nnc(-c2ccc[n+]([O-])c2)n1-c1c(Cl)c(Cl)cc2[nH]c(=O)c(=O)[nH]c12,inactive,–
CCOC(=O)CC,inactive,–
CNCCc1ccccn1,–,-0.0162% [at 18.6 µM]
NNC(=O)OCc1ccccc1,inactive,–
CCc1ncc(C)[nH]1,inactive,–
CCCCCCCCCCCBr,inactive,–
N=C(N)S(=O)O,inactive,–
Cc1cc(C)c(C)c(C)c1,inactive,–
COC(=O)C(c1ccccc1Cl)N1CCc2sccc2C1 (stereo not given),inactive,–
